Results on seven compounds are retold here after PubChem BioAssay (EPA / NIEHS).

In assay [1] the target is human Caspase 2 (CASP2), CASP2 (gene 835) (UniProt P42575). As to the kind of experiment: NVS_ENZ_hCASP2: NovaScreen (NVS) Enzymatic Assay for human Caspase 2 (CASP2) (AID 2283135). An outline of the steps: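 E. coli-expressed enzyme in a cell-free protease assay, fluorescence read 1 h after dosing. Compounds at 25 uM in duplicate, with concentration-response up to 50 uM for hits; loss of signal against DMSO baseline.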

In assay [2] the target is human Aurora Kinase A - serine/threonine-protein Kinase 6 (AurA), AURKA (gene 6790) (UniProt O14965). The assay is described as follows: NVS_ENZ_hAurA: NovaScreen (NVS) Enzymatic Assay for human Aurora Kinase A - serine/threonine-protein Kinase 6 (AurA) (AID 2283142). An outline of the steps: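 Cell-free enzymatic assay with human Aurora A, 1 hour after dosing. Fluorescent substrate turnover detected after electrophoretic mobility shift separation of substrate and product. Screened at 25 uM, actives retested in concentration-response up to 50 uM.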

For assay [3], the target named is human IkappaB Kinase alpha (IKKa), CHUK (gene 1147) (UniProt O15111). The assay is described as follows: NVS_ENZ_hIKKa: NovaScreen (NVS) Enzymatic Assay for human IkappaB Kinase alpha (IKKa) (AID 2283167). The essentials: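 Cell-free recombinant human IKKa with fluorescent substrate, product separated by electrophoretic mobility shift; read 1 hour after dosing. Primary screen duplicate at 25 uM, actives then concentration-response up to 50 uM; loss of signal relative to DMSO.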

Assay [4] deals with human Mitogen-Activated Protein Kinase 1 (MAPK 1), MAPK1 (gene 5594) (UniProt P28482). The assay is described as follows: NVS_ENZ_hMAPK1: NovaScreen (NVS) Enzymatic Assay for human Mitogen-Activated Protein Kinase 1 (MAPK 1) (AID 2283175). An outline of the steps: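 Cell-free recombinant human MAPK1 enzymatic assay, fluorescence/electrophoretic mobility shift read at 1 h; loss of signal vs DMSO. Primary screen in duplicate at 25 uM; actives (e.g. ≥30% inhibition) run as concentration-response up to 50 uM.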

Assay [5] deals with human MET Proto-Oncogene, Receptor Tyrosine Kinase (MET), MET (gene 4233) (UniProt P08581). The assay is described as follows: NVS_ENZ_hMet: NovaScreen (NVS) Enzymatic Assay for human MET Proto-Oncogene, Receptor Tyrosine Kinase (MET) (AID 2283180). The essentials: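 Cell-free MET kinase assay using recombinant protein and fluorescent substrate, with mobility-shift separation; read 1 h after dosing. Primary duplicate at 25 uM; actives in singleton concentration-response to 50 uM maximum. Signal loss versus DMSO.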

For assay [6], the target named is human p21 Activated Kinase 4 (PAK4), PAK4 (gene 10298) (UniProt O96013). The assay is described as follows: NVS_ENZ_hPAK4: NovaScreen (NVS) Enzymatic Assay for human p21 Activated Kinase 4 (PAK4) (AID 2283189). An outline of the steps:
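Cell-free recombinant human PAK4 activity assay; fluorescent substrate and product separated by electrophoretic mobility shift, read 1 h after dosing. Initially tested in duplicate at 25 uM, relative to DMSO baseline.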

Assay [7] addresses human Tyrosine Protein Kinase Receptor Tie-2 (Tie2), TEK (gene 7010) (UniProt Q02763). As to the kind of experiment: NVS_ENZ_hTie2: NovaScreen (NVS) Enzymatic Assay for human Tyrosine Protein Kinase Receptor Tie-2 (Tie2) (AID 2283225). An outline of the steps: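 Recombinant human Tie2 kinase activity was read cell-free by fluorescence with electrophoretic mobility shift, 1 hour after dosing. The screen used 25 uM in duplicate, then concentration-response up to 50 uM. Signal loss was scored against DMSO.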

Assay [8] concerns the target rat Corticotropin Releasing Factor Receptor (CRF), Crhr1 (gene 58959) (UniProt P35353). As to the kind of experiment: NVS_GPCR_rCRF: NovaScreen (NVS) G Protein-Coupled Receptor Assay for rat Corticotropin Releasing Factor Receptor (CRF) (AID 2283300). The essentials:
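Rat cortical membranes used as receptor source in a radioligand competitive displacement binding assay; scintillation read 2 h after dosing. Primary screen run in duplicate at 25 uM; loss of signal versus DMSO baseline indicates binding.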

For assay [9], the target named is human Ephrin type-A Receptor 2 (EphA2), EPHA2 (gene 1969) (UniProt P29317). The assay is described as follows: NVS_ENZ_hEphA2: NovaScreen (NVS) Enzymatic Assay for human Ephrin type-A Receptor 2 (EphA2) (AID 2283155). An outline of the steps:
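Cell-free recombinant EphA2 kinase with specific substrate, 1 h, fluorescence with electrophoretic mobility-shift separation of substrate and product. Primary screen at 25 uM in duplicate; hits retested in singleton concentration-response up to 50 uM, referenced to DMSO.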

Assay [10] deals with Protein deacetylase HDAC6 (Homo sapiens) (UniProt Q9UBN7). The assay is described as follows: NVS_ENZ_hHDAC6: NovaScreen (NVS) Enzymatic Assay for human Histone Deacetylase 6 (HDAC6) (AID 2283164). An outline of the steps: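 Recombinant human HDAC6 with fluorescent substrate, 1 h; product separated from substrate by electrophoretic mobility shift. Primary screen in duplicate at 25 uM; actives retested singly in concentration-response up to 50 uM, fitted relative to DMSO.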

For assay [11], the target named is rat CYP2C12, Cyp2c12 (gene 25011) (UniProt P11510). As to the kind of experiment: NVS_ADME_rCYP2C12: NovaScreen (NVS) CYP450-related Enzyme Activity (ADME) Assay for rat CYP2C12 (AID 2283119). An outline of the steps:
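Cell-free recombinant rat CYP2C12 activity read by fluorescence 0.5 h after dosing; loss of signal versus acetonitrile control. Primary screen in duplicate at 10 uM; actives then run in concentration-response format.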

Assay [12] concerns the target rat Gamma-Aminobutyric Acid Type A Receptor BDZ, alpha 6 site (GABARa6), Gabra6 (gene 29708) (UniProt P30191). As to the kind of experiment: NVS_LGIC_rGABARa6: NovaScreen (NVS) Ligand-Gated Ion Channel Assay for rat Gamma-Aminobutyric Acid Type A Receptor BDZ, alpha 6 site (GABARa6) (AID 2283339). The essentials: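 Rat cerebellar membranes; radioligand binding, filtration and scintillation counting, read 1 h after dosing. Single-concentration duplicate screen at 25 uM, then concentration-response up to 50 uM for actives; loss of signal fitted versus DMSO baseline.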

Assay [13] is described as follows: ATG_M_32_XSP2: Attagene TRANS-FACTORIAL Multi-Species (XSP2) HepG2 Assay for M19 Transcription Factor (Internal Marker) (AID 2283826). An outline of the steps:
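Read-out: fluorescent reporter mRNA fragments resolved by capillary electrophoresis after RT-PCR, gain-of-signal versus DMSO baseline. Cells were human HepG2 carrying transfected multi-reporter units, exposed 24 h. Medium contained 3 nM 6-alpha-fluorotestosterone plus 1.5 nM norgestrel.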

Another assay has as its target PPP2CA (gene 5515) (UniProt P67775). The assay is described as follows: NVS_ENZ_hPPP2CA: NovaScreen (NVS) Enzymatic Assay for human Protein Phosphatase 2 Aatalytic subunit Alpha (PPP2CA) (AID 2283199). The essentials: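 Recombinant human PPP2CA with fluorescent substrate; product separated from substrate by electrophoretic mobility shift, read 1.33 h after dosing. Duplicate single-point at 25 uM, then singleton concentration-response up to 50 uM; loss of signal versus DMSO.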

The test system of assay [14] is rat Monoamine Oxidase, MAO-A, Peripheral (MAOAP), gene 29253. As to the kind of experiment: NVS_ENZ_rMAOAP: NovaScreen (NVS) Enzymatic Assay for rat Monoamine Oxidase, MAO-A, Peripheral (MAOAP) (AID 2283237). An outline of the steps: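 Rat liver mitochondrial membranes served as the MAO-A source, with enzyme activity measured by radiometric scintillation counting 1.17 hours after dosing. Loss of signal was fitted against DMSO; primary screen used 25 uM in duplicate, follow-up used concentration series.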

Records with an inconclusive call do not appear. Calls of active or inactive are those of the source. Rule for the calls: active = hit-call score of the fitted dose curve at least 0.9, where 1 is the maximum; inconclusive = response in the unintended direction; inactive = score below 0.9.

The AC50 is the midpoint of the concentration-response curve, whichever way the signal moves.

Chain of human Aurora Kinase A - serine/threonine-protein Kinase 6 (AurA), AURKA (gene 6790) (O14965 whole entry, looked up): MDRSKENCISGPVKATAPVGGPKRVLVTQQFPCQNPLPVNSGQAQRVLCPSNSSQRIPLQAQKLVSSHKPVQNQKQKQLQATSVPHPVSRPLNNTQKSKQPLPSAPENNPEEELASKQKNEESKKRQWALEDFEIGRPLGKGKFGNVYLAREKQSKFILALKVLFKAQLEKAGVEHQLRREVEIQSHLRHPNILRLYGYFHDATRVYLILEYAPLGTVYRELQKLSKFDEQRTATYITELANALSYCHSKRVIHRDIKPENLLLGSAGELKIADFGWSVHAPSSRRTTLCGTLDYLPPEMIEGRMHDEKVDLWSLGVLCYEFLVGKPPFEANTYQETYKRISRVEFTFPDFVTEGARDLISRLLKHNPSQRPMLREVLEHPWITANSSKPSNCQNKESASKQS
Chain of human IkappaB Kinase alpha (IKKa), CHUK (gene 1147) (O15111 whole entry, looked up): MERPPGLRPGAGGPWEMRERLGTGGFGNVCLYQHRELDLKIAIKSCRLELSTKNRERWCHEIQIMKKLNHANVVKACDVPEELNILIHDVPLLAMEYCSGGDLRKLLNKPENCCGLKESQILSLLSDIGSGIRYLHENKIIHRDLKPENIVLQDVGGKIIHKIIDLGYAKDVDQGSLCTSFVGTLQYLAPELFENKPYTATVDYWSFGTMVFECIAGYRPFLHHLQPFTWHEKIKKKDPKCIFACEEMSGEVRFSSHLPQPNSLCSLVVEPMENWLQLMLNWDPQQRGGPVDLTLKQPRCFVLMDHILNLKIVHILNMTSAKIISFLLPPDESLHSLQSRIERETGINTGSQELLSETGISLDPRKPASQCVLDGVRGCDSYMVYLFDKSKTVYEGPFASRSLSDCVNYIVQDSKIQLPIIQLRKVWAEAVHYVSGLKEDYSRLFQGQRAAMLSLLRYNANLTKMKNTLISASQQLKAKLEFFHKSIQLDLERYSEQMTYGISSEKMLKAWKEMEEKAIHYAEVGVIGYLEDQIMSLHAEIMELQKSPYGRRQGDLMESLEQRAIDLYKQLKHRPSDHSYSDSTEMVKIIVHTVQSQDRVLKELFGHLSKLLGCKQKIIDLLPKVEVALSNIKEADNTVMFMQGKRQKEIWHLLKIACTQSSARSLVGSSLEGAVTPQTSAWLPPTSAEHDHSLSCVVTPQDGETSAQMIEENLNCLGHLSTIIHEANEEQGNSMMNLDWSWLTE
Chain of human p21 Activated Kinase 4 (PAK4), PAK4 (gene 10298) (O96013 whole entry, looked up): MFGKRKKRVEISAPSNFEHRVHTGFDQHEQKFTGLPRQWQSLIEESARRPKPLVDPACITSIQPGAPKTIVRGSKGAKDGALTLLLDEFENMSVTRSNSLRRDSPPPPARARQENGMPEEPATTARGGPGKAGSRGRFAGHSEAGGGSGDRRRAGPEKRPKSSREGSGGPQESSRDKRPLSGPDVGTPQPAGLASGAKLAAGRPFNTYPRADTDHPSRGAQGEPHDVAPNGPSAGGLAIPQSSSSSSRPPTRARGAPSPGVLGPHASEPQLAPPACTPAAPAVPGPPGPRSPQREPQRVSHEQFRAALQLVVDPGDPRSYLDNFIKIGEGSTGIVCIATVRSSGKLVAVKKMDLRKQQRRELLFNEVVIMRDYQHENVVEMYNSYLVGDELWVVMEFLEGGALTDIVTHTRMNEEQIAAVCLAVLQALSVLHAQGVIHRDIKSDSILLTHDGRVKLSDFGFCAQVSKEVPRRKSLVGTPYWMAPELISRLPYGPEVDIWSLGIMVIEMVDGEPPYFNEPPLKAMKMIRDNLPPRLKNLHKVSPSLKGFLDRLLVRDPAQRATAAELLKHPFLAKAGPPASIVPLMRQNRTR
Chain of rat CYP2C12, Cyp2c12 (gene 25011) (P11510 whole entry, looked up): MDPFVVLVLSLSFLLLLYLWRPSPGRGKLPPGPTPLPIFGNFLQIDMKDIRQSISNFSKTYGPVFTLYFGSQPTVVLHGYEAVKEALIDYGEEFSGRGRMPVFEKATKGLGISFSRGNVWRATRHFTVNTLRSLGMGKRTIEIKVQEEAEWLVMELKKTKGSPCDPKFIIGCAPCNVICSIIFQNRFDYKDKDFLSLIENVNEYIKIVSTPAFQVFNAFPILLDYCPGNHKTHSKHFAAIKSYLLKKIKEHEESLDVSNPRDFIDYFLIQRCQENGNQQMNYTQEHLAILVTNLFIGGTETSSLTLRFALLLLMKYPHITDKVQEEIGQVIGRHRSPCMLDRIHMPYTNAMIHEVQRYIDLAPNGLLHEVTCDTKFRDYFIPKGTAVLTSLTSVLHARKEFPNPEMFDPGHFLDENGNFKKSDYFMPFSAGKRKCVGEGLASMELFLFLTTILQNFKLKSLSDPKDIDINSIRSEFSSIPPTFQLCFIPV
Chain of human Ephrin type-A Receptor 2 (EphA2), EPHA2 (gene 1969) (P29317 whole entry, looked up): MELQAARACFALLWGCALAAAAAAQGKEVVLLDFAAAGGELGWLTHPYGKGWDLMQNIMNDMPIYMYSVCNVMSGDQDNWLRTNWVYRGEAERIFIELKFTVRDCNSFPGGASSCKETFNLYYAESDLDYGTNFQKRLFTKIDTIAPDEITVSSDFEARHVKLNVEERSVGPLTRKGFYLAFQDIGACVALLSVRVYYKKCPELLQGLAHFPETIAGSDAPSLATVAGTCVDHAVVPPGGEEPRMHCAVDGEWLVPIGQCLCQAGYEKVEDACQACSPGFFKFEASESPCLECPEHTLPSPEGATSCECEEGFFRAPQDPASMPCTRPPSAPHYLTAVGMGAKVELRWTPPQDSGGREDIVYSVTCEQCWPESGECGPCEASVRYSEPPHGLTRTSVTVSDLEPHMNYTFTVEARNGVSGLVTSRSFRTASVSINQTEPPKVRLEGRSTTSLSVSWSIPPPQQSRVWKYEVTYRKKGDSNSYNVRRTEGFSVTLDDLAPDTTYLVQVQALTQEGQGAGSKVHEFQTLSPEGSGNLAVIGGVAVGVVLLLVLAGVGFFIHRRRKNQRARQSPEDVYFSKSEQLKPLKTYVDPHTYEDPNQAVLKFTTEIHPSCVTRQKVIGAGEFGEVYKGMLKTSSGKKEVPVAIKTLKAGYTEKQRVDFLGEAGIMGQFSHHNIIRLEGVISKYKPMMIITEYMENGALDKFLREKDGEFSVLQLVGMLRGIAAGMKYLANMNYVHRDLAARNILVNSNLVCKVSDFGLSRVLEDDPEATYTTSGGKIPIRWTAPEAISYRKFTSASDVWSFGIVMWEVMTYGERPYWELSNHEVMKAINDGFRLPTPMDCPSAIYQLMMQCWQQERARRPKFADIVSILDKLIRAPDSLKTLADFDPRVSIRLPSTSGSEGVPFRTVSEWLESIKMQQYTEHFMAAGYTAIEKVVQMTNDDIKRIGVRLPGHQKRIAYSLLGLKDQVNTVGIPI
Chain of PPP2CA (gene 5515) (P67775 whole entry, looked up): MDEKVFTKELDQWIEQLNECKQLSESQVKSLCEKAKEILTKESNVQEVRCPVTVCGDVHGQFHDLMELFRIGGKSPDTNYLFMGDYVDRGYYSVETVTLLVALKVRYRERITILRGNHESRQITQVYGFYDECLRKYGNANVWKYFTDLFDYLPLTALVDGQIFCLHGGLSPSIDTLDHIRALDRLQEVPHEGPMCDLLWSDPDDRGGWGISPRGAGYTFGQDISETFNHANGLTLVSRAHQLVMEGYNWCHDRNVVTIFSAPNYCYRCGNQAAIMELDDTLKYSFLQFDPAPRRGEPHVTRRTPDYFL
Chain of human Mitogen-Activated Protein Kinase 1 (MAPK 1), MAPK1 (gene 5594) (P28482 whole entry, looked up): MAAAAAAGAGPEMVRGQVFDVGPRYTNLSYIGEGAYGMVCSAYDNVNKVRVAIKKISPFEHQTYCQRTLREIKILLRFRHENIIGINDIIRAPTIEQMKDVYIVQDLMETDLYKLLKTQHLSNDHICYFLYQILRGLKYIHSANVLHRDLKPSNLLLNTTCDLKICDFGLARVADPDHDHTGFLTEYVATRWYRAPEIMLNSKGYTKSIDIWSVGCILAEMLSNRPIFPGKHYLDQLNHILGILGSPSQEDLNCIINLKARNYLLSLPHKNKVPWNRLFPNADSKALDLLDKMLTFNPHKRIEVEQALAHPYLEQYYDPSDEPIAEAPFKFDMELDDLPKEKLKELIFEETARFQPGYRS
Chain of rat Corticotropin Releasing Factor Receptor (CRF), Crhr1 (gene 58959) (P35353 whole entry, looked up): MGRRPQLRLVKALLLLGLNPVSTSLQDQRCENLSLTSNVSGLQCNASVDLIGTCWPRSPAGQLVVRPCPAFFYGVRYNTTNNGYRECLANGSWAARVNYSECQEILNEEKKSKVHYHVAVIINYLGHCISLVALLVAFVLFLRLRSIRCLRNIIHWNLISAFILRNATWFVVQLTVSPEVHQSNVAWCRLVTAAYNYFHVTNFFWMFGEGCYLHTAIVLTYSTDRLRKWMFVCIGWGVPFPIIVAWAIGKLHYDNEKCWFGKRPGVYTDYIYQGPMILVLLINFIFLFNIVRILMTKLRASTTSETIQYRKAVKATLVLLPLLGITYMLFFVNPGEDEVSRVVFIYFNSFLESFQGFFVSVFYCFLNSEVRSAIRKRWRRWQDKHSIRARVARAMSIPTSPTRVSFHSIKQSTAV
Chain of human Caspase 2 (CASP2), CASP2 (gene 835) (P42575 whole entry, looked up): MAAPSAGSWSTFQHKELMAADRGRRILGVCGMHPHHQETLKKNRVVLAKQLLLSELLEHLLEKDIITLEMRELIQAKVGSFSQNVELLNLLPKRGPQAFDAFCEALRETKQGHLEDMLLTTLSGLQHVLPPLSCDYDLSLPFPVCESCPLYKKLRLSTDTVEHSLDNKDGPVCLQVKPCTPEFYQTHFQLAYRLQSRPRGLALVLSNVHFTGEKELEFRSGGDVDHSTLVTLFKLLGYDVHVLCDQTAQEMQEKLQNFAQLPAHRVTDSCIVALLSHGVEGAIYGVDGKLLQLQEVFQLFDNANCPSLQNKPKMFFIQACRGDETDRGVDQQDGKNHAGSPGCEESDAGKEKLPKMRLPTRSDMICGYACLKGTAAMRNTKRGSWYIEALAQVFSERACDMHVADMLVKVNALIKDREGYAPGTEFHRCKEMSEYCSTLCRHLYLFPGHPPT

Consider `S=C([S-])NCCNC(=S)[S-].[Mn+2]`, for which, in [1], the compound was classed as inactive. Also, the AC50 in assay [2] is 1.79 µM (active); in assay [3], 30.1 µM (active); in assay [4], 5.17 µM (active); in [5], 20.5 µM (active); in assay [6], 5.91 µM (active); in assay [7], 12.9 µM (active). Further, the concentration at half-maximal activity (AC50) in assay [8] was 12.5 µM (active).
With `CCOC(=O)NCCOc1ccc(Oc2ccccc2)cc1`, the compound was classed as inactive in [9].
Turning to `CC(=O)[C@H]1CC[C@H]2[C@@H]3CCC4=CC(=O)CC[C@]4(C)[C@H]3CC[C@]12C`, the compound was called inactive in assay [10].
On to `COC(=O)c1ccccc1S(=O)(=O)NC(=O)Nc1nc(OC(F)F)cc(OC(F)F)n1`, for which the call in assay [11] and in [12] was inactive.
Take `CN(C)C(=O)NC1(c2ccccc2)CCN(CC[C@@]2(c3ccc(F)c(F)c3)CN(C(=O)c3ccccc3)CCO2)CC1`: the compound was classed as inactive in assay [2].
Regarding `CC/C(=C(\c1ccccc1)c1ccc(OCCN(C)C)cc1)c1ccccc1`, the result in [2], in assay [3], in assay [6] and in [13] was inactive.
`CCN(CC)CCNc1ccc(CNC=O)c2sc3ccc(OC)cc3c(=O)c12`: the compound was called inactive (in [3]; with PPP2CA (gene 5515)). The AC50 in assay [14] is 9.35 µM (active).
